# DT40 TDP1 CPT: growth inhibition of DT40 Tdp1-/-;hTDP1 cells with camptothecin (screen for TDP1 inhibitors); chicken DT40 Tdp1-/-;hTDP1 cells + 20 nM CPT, ATP luminescence, 48 h; Potency, µM (doses to about 46.2 µM), without a hit: at the top dose activity change, negative = growth inhibition, usual class: inhibitors; 420,000 tested, 12% active; AID 686979; note: potency is the fitted concentration of half-maximal effect; nearly all actives have a fitted effect of over 55% in size
#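 Chicken DT40 Tdp1-/- cells stably complemented with human TDP1 were seeded at 400 cells/well in medium containing 20 nM camptothecin, exposed to pin-transferred compounds, and grown at 37 °C for at least 48 hr. Viability was read as ATP luminescence.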
# IL1B secr inh: blocks inflammasome-driven IL-1 beta release; activity change, % at 57.5 µM; AID 743279; THP-1 LPS/ATP IL-1B secretion, AlphaLISA, 16 h; active compounds read low; 360,000 tested, 4.7% active; in the data active = activity change below about -50%; inconclusive = mostly about -30% to -49%
#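 Secreted IL-1B measured by AlphaLISA bead assay after 16 h compound exposure of THP-1 cells; compounds (final up to 57.5 uM) added 1 h before LPS (250 ng/mL) and ATP (1.25 mM) stimulation; lower signal means less secretion.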
# HT1080NT lethal: kills 2HG-producing HT-1080-NT fibrosarcoma cells | HT-1080-NT fibrosarcoma viability, CellTiter-Glo ATP luminescence, 48 h | Potency, µM (titrated, usually from 46.1 µM), for inactives: at the highest dose activity, negative = less viability, usual class: cytotoxic | 360,000 tested, 1.6% active | AID 686970;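 note: NT is the 2HG producing partner of a matched IDH1 knockdown line; potency is the fitted concentration of half-maximal effect; 0% = DMSO-treated cells and -100% = media-only wells without cells; nearly all actives have a fitted effect of over 55% in size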
#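 Toxicity toward the 2HG-producing NT line was scored as %Activity, normalised to DMSO and no-cell wells, from CellTiter-Glo luminescence after 48 hours' treatment.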
# HT1080 IDH1KD tx: toxicity to HT-1080 IDH1 knockdown cells (counter line); AID 686971; Potency, µM (titrated, usually from 46.1 µM), inactives show at the highest dose activity, negative = toxicity, usual class: cytotoxic; 360,000 tested, 2% active; HT-1080 IDH1 knockdown viability, ATP luminescence, 48 h;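 note: potency is the fitted concentration of half-maximal effect; 0% = DMSO wells and -100% = cell-free medium wells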
#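 HT-1080-IDH1KD cells (IDH1 knocked down), 750/well in RPMI with 5% FBS, treated with compound 48 h at 37 degrees C. Viability by CellTiter-Glo luminescence, normalised to DMSO and no-cell wells; concentration-response curves classed.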
# DT40 TDP1 no CPT: qHTS for Inhibitors of human tyrosyl-DNA phosphodiesterase 1 (TDP1): qHTS in cells in absence of CPT; Potency, µM (series often up to 46.2 µM), without a hit: at the highest dose activity change, negative = growth inhibition, hits mostly inhibitors; 420,000 tested, 15% active; DT40 Tdp1-/- hTDP1 cells, no CPT, ATP luminescence, 48 h; AID 686978, 2013; note: potency is the fitted concentration of half-maximal effect; nearly all actives have a fitted effect of over 55% in size
#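 Growth kinetics read by CellTiter-Glo luminescence after ≥48 hr at 37 °C. Cells: DT40 Tdp1-/- stably carrying human TDP1, 400 per well, compound exposure in the absence of CPT (DMSO vehicle).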
# Active calls of the source: *; ? = inconclusive; . = no result given; ! = a repeat was not active; [ ] = dose if it differs, or a comment. Rows were chosen to be rich in hits. Some 19% of all compounds tested hit in one or more screens of this group. Unless noted, calls come from the whole dose curve; as a rule, active = well fitted curve in the direction sought with a large enough effect; inconclusive = small, poorly fitted or top-dose-only effect, or another doubt; inactive = no such curve, though single readings can be large; an effect the other way counts as inactive or inconclusive. Unless noted, % is set by controls: 0 for no effect and ±100 for the full control effect.
SMILES,DT40 TDP1 CPT,IL1B secr inh,HT1080NT lethal,HT1080 IDH1KD tx,DT40 TDP1 no CPT
C=CCN(CC(=O)c1sc(C(=O)OCC)nc1C)c1cccc(Br)c1,?,26,5%,8%,?
C=C(C)CSc1nnc([C@@H](N)Cc2c[nH]c3ccccc23)o1,-11%,5,13%,2%,-22%
Cc1cc(NC(=O)CCl)nn1C,23µM*,-101*,?,?,15µM*
O=C1NC(=O)C(Cc2ccccc2)(Cc2ccccc2)C(=O)N1Cc1ccccc1,23µM*,-54*,?,?,?
Cc1ccc(S(=O)(=O)N2CN3CCN(C3)C2)cc1,16µM*,0,-5%,-9%,?
CCOc1ccc2c3c1O[C@H]1[C@@H](O)C=C[C@H]4[C@@H](C2)N(C)CC[C@@]341,-22%,.,.,.,?
CCc1ccccc1NC(=O)CNC1CCCCC1,8%,18,17%,17%,4%
COc1c(C)cc(Br)cc1C(=O)Nc1ccc(-c2nc3ncccc3o2)cc1,6.5µM*,.,.,.,4.6µM*
O=c1[nH]c2ccccc2n1CCCN1CCC(n2c(=O)[nH]c3cc(Cl)ccc32)CC1,?,?,-1%,-27%,24µM*!
CC12CCC(=O)C=C1CCC1C2CCC2(C)C1CCC2(O)CC#N (centres undefined),-18%,-1,-3%,0%,?
COC(=O)c1ccccc1C(=O)c1ccc(OCCN2CCCCC2)cc1,?,.,.,.,-28%
CCc1ccc(-n2c(SC(CC)C(=O)N(CC)CC)nc3n[nH]c(C)c3c2=N)cc1 (centres undefined),2.6µM*,.,.,.,2.6µM*
O=C1N[C@@H](Cc2ccccc2)C(=O)N2[C@H]1C[C@H]1c3ccccc3N(OOSc3ccccc3)[C@H]12,21µM*,54,-12%,-7%,16µM*
Cc1ccccc1S(=O)(=O)N1C[C@H]2[C@H]3C(=O)N(C4CCCCC4)C(=O)[C@H]3CC(=O)[C@H]2[C@@H]1c1ccc(Cl)cc1,?,?,7%,8%,?
CCOC(=O)c1ccc(NC(=O)CSc2ccc(-c3cccnc3)nn2)cc1,?,-8,-27%,-5%,?
COC12C(COC(N)=O)C3=C(C(=O)C(C)=C(N)C3=O)N1CC1C2N1C (centres undefined),0.052µM*,6,?,?,0.065µM*
CC[C@@]1(O)C(=O)OCc2c1cc1n(c2=O)Cc2cc3ccccc3nc2-1,0.079µM*,.,.,.,0.089µM*!
O=c1c2ccccc2nc(CSc2ncnc3nc[nH]c23)n1-c1ccc(Cl)c(Cl)c1,7.1µM*,12,-1%,3%,10µM*
CS(=O)c1ccc(-c2nc(-c3ccc(F)cc3)c(-c3ccncc3)[nH]2)cc1 (centres undefined),30µM*!,.,.,.,15µM*
Cc1ccc(NC(=O)C2C3CCCC2C3c2ccccc2)c(C)c1 (centres undefined),?,-1,11%,11%,23µM*
NC(=O)c1ccsc1NC(=O)COC(=O)Cc1ccccc1,-6%,19,1%,-5%,?

# High-throughput results: PubChem, National Center for Advancing Translational Sciences (NCATS)
